The whole screen tested about 69,000 compounds, of which about 8,600 (12%) showed an effect of 50% or more. What follows is part of a selection rich in strong results, with near analogues and random picks from the rest.

This assay relates to Plasmodium berghei. The assay is described as follows: Screen against P. berghei liver stage (PbLuc), transformed with Luciferase, at 10uM. The assay is classed as functional, HepG2. To be noted: tested at 10 uM.
As to `O=C(O)c1cc(-c2ccoc2)cc(S(=O)(=O)NC2CC2)c1`, the INHIBITION is reported as 27.6%. Next, `COc1cc(CNCC2CNc3ccnn3C2)ccn1` (stereo unspecified): 23.7%; `CN(C)CC(=O)N1CC(c2nn(C)c3nccnc23)C1`: -0.902%. As to `CC(=O)N(C)CCc1nc(-c2cc(C(N)=O)co2)cs1`, the INHIBITION is -91.4%.

With `CCOc1cccc(CNC(=O)CN2CCC3(CCOC3)C2)c1` (stereo unspecified), the INHIBITION is 61.9%. As to `Cc1cc(C(=O)N2CCN(Cc3ccsc3)CC2)c(C)n1C1CC1`, the INHIBITION is on record as -1.14%.

As to `Cc1cc(C(=O)N(C)Cc2cccs2)nc(N2CCOCC2)n1`, the INHIBITION is listed as 19.3%.

Turning to `O=C(NCC1CCN(Cc2cc3ccccc3[nH]2)C1)c1ccsc1` (stereo unspecified), the INHIBITION was 40.8%.

As for `Cc1ccc(OCCSCCn2nc3ccccn3c2=O)cc1`, the INHIBITION is recorded as 22%. Turning to `CCN(CC1CN(Cc2ncc[nH]2)CCO1)c1cccnn1` (stereo unspecified), the INHIBITION is on record as 11.1%. Next, `COc1cccc(CNCCc2cc(F)cc3c2OCOC3)c1OC`: 30%; `CC1CCCN(Cc2c(C3CC3)[nH]c3ncccc23)C1` (stereo unspecified): 19.6%. In the case of `N#Cc1ccc(F)c(CN2CCNC(=O)C2c2cccs2)c1` (stereo unspecified), the INHIBITION is listed as 23.1%.

For the compound `Cc1cccc(NC(=O)[C@@H]2CCCN2CC(=O)N2CCCCCC2)n1`, the INHIBITION was -3.83%. Next, `Cc1cc(C2CCN(S(=O)(=O)c3cn(C)cn3)CC2)ccn1`: 17.1%; `N#CCCN(CC1CCCO1)C(=O)c1ccc(C#N)cc1` (stereo unspecified): -5.31%. For `CNS(=O)(=O)c1ccc(CNC(=O)NCC2CCCO2)cc1` (stereo unspecified), the INHIBITION stood at 0.932%. As for `Cc1ccc(C(=O)Nc2ccc(N(C)C)cn2)n1C`, the INHIBITION was determined as -75.9%.

Turning to `CCOCC1CN(CCOc2ccc(Cl)cc2)Cc2c1cnn2C` (stereo unspecified), the INHIBITION amounted to 19.8%. Under `CCNCCc1nc2cc(F)ccc2[nH]1` stands 72.3%; under `O=C([C@H]1CC[C@@H]2[C@@H](CCN2C2CCCCC2)O1)N1CCOCC1`, 20.6%; under `CO[C@H]1CC[C@H]2[C@H]1OCCN2C(=O)CC1=CCCCC1`, 32.5%. For the compound `c1cnn(CC2CCCCN2c2ncnc3sccc23)c1` (stereo unspecified), the INHIBITION is given as 18.2%. On to `CCc1nc(CN2CCCN(c3nc4ccccc4o3)CC2)no1`, for which the INHIBITION is -8.19%.

Consider `CC(C)CN(CC(O)c1ccc(F)cc1)C(=O)c1csnn1` (stereo unspecified), for which the INHIBITION is listed as -3.48%. Under `Cc1cccc(Nc2nccnc2C2CCCN(CC(=O)N(C)C)C2)n1` (stereo unspecified) stands 36.7%; under `CN(Cc1cnn(C)c1)C(CO)c1cccc(Br)c1` (stereo unspecified), 49%; under `CCN1CCN(C(=O)NCCOc2ccc3c(c2)OCO3)CC1`, 2.63%. Under `CNC(=O)NC(=O)CCSCc1cc(Cl)cc2cccnc12` stands -51.1%. Next, `COCC(=O)N1CCCC1c1ccc(C(=O)NCc2ccccc2Cl)s1` (stereo unspecified): -9.66%; `Cc1n[nH]c2nc(-c3cc(Br)ccc3O)cc(C(=O)O)c12`: 4.82%. Take `Cc1nc(N)nc(C)c1CC(=O)NCc1ccc2nonc2c1`: the INHIBITION was determined as 61.2%. For the compound `CC(C)NC(=O)N1C[C@@H]2C[C@H](C(=O)NCc3ccccc3)[C@H](C1)O2`, the INHIBITION is reported as 18.2%.

`Cn1ccc(CN2CCCC23CCN(Cc2ccccc2F)CC3)n1`: the INHIBITION worked out at 53%. Turning to `COc1ccc(CN(C)c2nccc(-c3cn(C)nc3C)n2)cc1`, the INHIBITION worked out at -7.76%. Next, `CCn1ncnc1C1CC(=O)NCc2nc(N)sc21` (stereo unspecified): 19.7%; `Cc1nnc(NC(=O)NCc2ccc(N3CCC(C)CC3)nc2)s1`: 33.3%; `CC(C)CN1CCC2(CC(C(=O)NCc3cccnc3)=NO2)C1` (stereo unspecified): -11.6%. Next, `O=C(O)c1ccc2ccc(N3CCN(CC4CC4)CC3)n2c1`: 54.1%; `CC(C)c1nncn1CCNC(=O)c1c(O)cc(F)cc1F`: 8.86%; `Cc1ccc(C2CN(C(=O)c3ccn(C)c(=O)c3)CCO2)nc1` (stereo unspecified): 44.8%.

Turning to `Cc1nc([C@H]2C[C@@H]3CCN(Cc4scnc4C)C[C@H]3O2)no1`, the INHIBITION is listed as 88%. Next, `Cc1ccnn1CCC(=O)N1CCOC(CCc2ccccc2)C1` (stereo unspecified): 44.3%; `Cc1ccc2cc(CNCCN3CCCC3)c(=O)[nH]c2c1`: 39.7%; `CC(C)c1ocnc1C(=O)Nc1cccc(Cn2ccccc2=O)c1`: 26.5%. `CC(Cn1ccnc1)NC(=O)C1(c2ccccc2)CC1` (stereo unspecified): the INHIBITION was 46.2%. With `CN(C)C(=O)CN1C[C@H]2CC[C@@H](C1)N(Cc1ccc(Cl)cc1Cl)C2`, the INHIBITION amounted to 19.1%. Take `COCCN1CCC(CN(CC2CCCO2)C(=O)CCNC(C)=O)CC1` (stereo unspecified): the INHIBITION turned out to be -14.9%. Next, `CC(C)C(=O)N1CCN(c2ncnc3cc4c(cc23)OCCO4)CC1`: 2.69%; `CN(C)CCO[C@H]1CN(CC2CC2)[C@@H]2CCCO[C@H]12`: 25.8%; `CC1(C)CC(C(=O)N2CCC3(CCC(=O)N(C4CC4)C3)CC2)CCO1` (stereo unspecified): 53.3%. `Cc1nc2sccn2c1CNC1(c2ccccc2F)CCCC1`: the INHIBITION is listed as 52.4%. Under `CCOc1ccc(CN2CCN(CCOC)[C@@H]3CS(=O)(=O)C[C@@H]32)cc1` stands 45.8%; under `COC1C[C@@H]2CN(C(=O)c3ccc(C)s3)C[C@@H]2C1` (stereo partly specified), -16.55%. For the compound `Cc1ccccc1C1(C(=O)NCCN(C(C)C)C(C)C)CCOCC1`, the INHIBITION came to -52.66%. On to `c1cnc(N2C[C@H]3CCN(Cc4ccncc4)C[C@H]3C2)nc1`, for which the INHIBITION came out at 58.4%. For `NC(=O)CCc1cccc(C2CCNCC2)n1`, the INHIBITION is reported as 6.26%. On to `O=C(CCCNCc1ccccc1)N1CCCn2cncc2C1`, for which the INHIBITION is given as 30.9%. Turning to `Cc1cc(S(=O)(=O)N2CCC(S(C)(=O)=O)CC2)ccc1F`, the INHIBITION is listed as 16.6%.

For `Cc1cc(C(=O)N2CCCC2)ccc1NCC(=O)N1CCCCC1C` (stereo unspecified), the INHIBITION was determined as 37.3%. For `OC1(CN2CCOC(Cn3cccn3)C2)CCCCC1` (stereo unspecified), the INHIBITION is recorded as -37.7%. Under `CCN1C[C@@H]2[C@@H](OC)CCN(S(=O)(=O)c3ccccc3F)[C@@H]2C1` stands 21.6%; under `COc1ncccc1C(=O)N1CCCC1c1nc(-c2ccccc2)no1` (stereo unspecified), 64.9%; under `Cc1cc(N(C)C)nc(C2(C)CCCN2C(=O)c2ccccc2)n1` (stereo unspecified), 15.9%. With `CN1CCN(c2ncnc3c2CCN(c2ncc(F)cn2)CC3)CC1`, the INHIBITION is given as 24.9%.

For `Cc1oc(C)c(C(=O)N2CCN(Cc3cscn3)CC2)c1C`, the INHIBITION turned out to be -63.3%. As for `CCN(Cc1cccc(C)c1)Cn1nc(C)c2c(C)onc2c1=O`, the INHIBITION is 49.8%. On to `CS(=O)(=O)NCc1ncn2c1CN(Cc1cccs1)CCC2`, for which the INHIBITION stood at -17.9%. As to `O=C(NCCCn1cccn1)C1(c2ccccc2)CCOCC1`, the INHIBITION is 16.8%.

As to `Cc1noc(NC(=O)c2ccc(Br)cc2)n1`, the INHIBITION is 91.5%. Next, `Cc1ccc(NS(=O)(=O)c2cnn(-c3ccccc3)c2)c(C(=O)O)c1`: 22.5%. Under `CCC(C(=O)NCCc1nc(C)cc(C(F)(F)F)n1)n1cccn1` (stereo unspecified) stands 57%; under `COc1cc(CNCC(O)c2ccccc2F)cc2c1OCO2` (stereo unspecified), -9.37%; under `CN(C)C(=O)C1CCCN(C(=O)c2ccccc2-n2cc(CN)cn2)C1` (stereo unspecified), 50.8%. For the compound `C1CC(N2C[C@@H]3COC[C@]3(COCC3CCOCC3)C2)C1`, the INHIBITION is recorded as 55.7%. With `CCN(CC)CCn1c(NC(=O)c2scnc2C)nc2ccccc21`, the INHIBITION is listed as 59%.
